Screening data deposited in PubChem by several laboratories.
eIF4E-4G inh: eIF4E–eIF4G protein interaction inhibitors, primary screen, biochemical, uHTS, TR-FRET, eIF4GI fragment; TR-FRET eIF4E-eIF4GI(517-606) binding, 2 h; inhibition, % at 21.7 µM; 0.37% of 220,000 active;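 active means inhibition above about 30%, limit read from the data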;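 further: 0% = full FRET control wells and 100% = background wells lacking eIF4GI fragment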
14-3-3 Bad PPI: inhibitors of 14-3-3 zeta/Bad binding, primary screen, biochemical, TR-FRET, bovine 14-3-3 zeta; AID 781, 2007; 0.71% of 220,000 active; TR-FRET 14-3-3zeta/Dy647-pBad peptide displacement, 1 h; inhibition, % at 21.7 µM;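 active means inhibition above about 70%, limit read from the data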;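 further: 0% = full 14-3-3 plus peptide FRET controls and 100% = background without 14-3-3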
Target sequence (P63103 whole entry, looked up): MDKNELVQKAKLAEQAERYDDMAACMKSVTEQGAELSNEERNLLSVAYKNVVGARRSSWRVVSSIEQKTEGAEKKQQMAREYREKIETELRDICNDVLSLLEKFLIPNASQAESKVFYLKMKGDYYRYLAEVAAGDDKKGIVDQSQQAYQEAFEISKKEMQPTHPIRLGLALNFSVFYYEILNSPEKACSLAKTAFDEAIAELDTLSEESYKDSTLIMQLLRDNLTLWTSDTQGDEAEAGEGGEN
Mcl1-Bid inh: Mcl-1/Bid binding inhibitors, primary screen, biochemical, TR-FRET, 1536-well. Induced myeloid leukemia cell differentiation protein Mcl-1 (Homo sapiens), Q07820. TR-FRET Mcl-1/Bid-Dy647 peptide binding. inhibition, % at 21.7 µM. 0.97% of 220,000 active;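 active means compounds that cut the binding signal by more than half at the single screening dose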;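 further: His-tagged Mcl-1 with europium anti-His antibody binding Bid BH3 peptide; 0% = Mcl-1 plus peptide wells and 100% = peptide-only wells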
Target sequence (Q07820 whole entry, looked up): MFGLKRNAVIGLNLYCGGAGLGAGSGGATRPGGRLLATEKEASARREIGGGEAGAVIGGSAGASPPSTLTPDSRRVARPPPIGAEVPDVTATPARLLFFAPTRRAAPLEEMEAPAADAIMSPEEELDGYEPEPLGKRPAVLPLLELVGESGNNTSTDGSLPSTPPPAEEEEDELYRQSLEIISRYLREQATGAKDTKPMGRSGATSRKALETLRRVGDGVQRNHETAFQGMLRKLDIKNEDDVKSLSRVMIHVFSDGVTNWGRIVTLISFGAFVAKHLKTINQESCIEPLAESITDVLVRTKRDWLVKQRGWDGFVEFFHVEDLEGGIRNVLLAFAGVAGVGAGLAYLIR
Mcl-1 Bim block: inhibitors of Bim peptide binding to Mcl-1, primary screen, biochemical, bead-based flow cytometry, multiplex; Bim peptide-Mcl-1 binding; inhibition, % at 10 µM; 0.1% of 190,000 active; Induced myeloid leukemia cell differentiation protein Mcl-1 (Homo sapiens), Q07820; in the data active means inhibition above about 40%;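 further: 0% = no compound tracer wells and 100% = peptide blocker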
Pf gamet viab: late stage P. falciparum gametocyte viability inhibitors, primary screen, ATP luminescence, HTS. inhibition, % at 10.9 µM. 0.065% of 150,000 active. P. falciparum stage V gametocytes, 24 h;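 active means inhibition above the mean plus 3 SD of compounds within the control limits, set per campaign, cut at about 38% in these data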;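 further: 0% = DMSO wells and 100% = medium only without gametocytes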
Mcl1 Noxa PPI: Mcl-1/Noxa binding inhibitors, primary screen, biochemical, TR-FRET, 1536-well | Induced myeloid leukemia cell differentiation protein Mcl-1 (Homo sapiens), Q07820 | TR-FRET Mcl-1/Noxa peptide binding, 2 h | inhibition, % at 21.7 µM | 1.5% of 220,000 active | AID 1022, 2008;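 active means compounds that cut the protein-peptide binding signal by more than 50% relative to plate controls in a single-dose test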;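 further: His-tagged Mcl-1 with rhodamine Noxa BH3 peptide and terbium anti-His antibody; 0% = Mcl-1 plus Noxa peptide wells and 100% = peptide-only wells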
* marks the source's active call; other numbers are inactive results; . = no result given; [ ] = dose if it differs, or a comment. Hits are enriched below; roughly 2.7% of the tested compounds scored in any of these assays.

SMILES | eIF4E-4G inh | 14-3-3 Bad PPI | Mcl1-Bid inh | Mcl-1 Bim block | Pf gamet viab | Mcl1 Noxa PPI
[N-]=[N+]=NC[C@H](Cc1ccccc1)N1CCN(Cc2ccccc2)CCC1=O | . | . | . | . | 6 | .
COC(=O)C1=C(C)C(c2ccc(OC)cc2OC)NC(=O)N1 (configuration not stated) | -7 | -4 | 65* | 3 | . | 4
O=C1Nc2ccccc2Nc2ncccc21 | -5 | 2 | -55 | -2 | . | -10
CCOC(=O)C1=C(C)NC(=O)C(C(N)=O)C12CCCCC2 (configuration not stated) | -1 | 3 | -9 | -1 | . | 57*
CCc1ccc(NC(=O)COc2ccc(/C=C(/C#N)c3nc4ccccc4[nH]3)cc2OC)cc1 | -3 | 59 | 56* | -13 | -18 | 34
Cc1ccc(-c2[nH]ncc2CNCCc2cnn(-c3ccccc3)c2)cc1C | -2 | -6 | 31 | . | 1 | 17
CC(=O)c1ccc(N2CCN(c3ccc(C(N)=O)cc3[N+](=O)[O-])CC2)cc1 | -1 | -1 | -21 | -1 | -1 | 14
CCCCNC(=O)/C=C/c1ccc(OC)c(Br)c1 | 1 | 4 | 0 | 3 | . | 6
Cc1c(Br)c(=O)oc2c(Br)c(O)c(O)cc12 | 2 | 8 | -112 | 8 | 6 | 64*
O=C(O)CCc1nn2c3ccccc3n(Cc3ccccc3)c2nc1=O | 0 | -6 | -32 | 0 | -19 | -5
COc1cc(/C=N/N2C(=O)CSC2=S)cc(Br)c1O | -4 | 8 | -13 | -3 | . | 58*
CCCC(=O)Nc1cccc(NC(=O)c2ccc3c(c2)OCCO3)c1 | -3 | -4 | -26 | 0 | . | 5
O=C(CSc1ccccn1)N/N=C/c1ccccc1[N+](=O)[O-] | 21 | 84*[fluorescence artefact?] | 11 | -2 | . | 11
CC1=NNC(=O)C1CC(=O)N/N=C(\C)c1ccco1 (configuration not stated) | 1 | -8 | -51 | 0 | 6 | 112*
Cc1ccc(NS(=O)(=O)c2cc([N+](=O)[O-])ccc2NNC(=S)Nc2cc(C)ccc2C)c(C)c1 | -1 | -10 | -40 | 0 | . | 44
COc1cccc(CNC(=O)C2CCN(S(=O)(=O)N3CCCCC3)CC2)c1 | -8 | -1 | 92* | 3 | . | 10
C=C(C)C(=O)Nc1cccc(C2=NOC3(C2)C[C@H](C(N)=O)N(C(=O)CC)C3)c1 (some centres not stated) | 4 | 28 | -34 | . | . | 69*
COc1ccccc1/C=C(\NC(=O)c1ccc(OC)c(OC)c1)C(=O)Nc1cc([N+](=O)[O-])ccc1C | -5 | -17 | 8 | -4 | . | 15
Cc1noc(NS(=O)(=O)c2ccc(NC(=O)c3ccc(N4C(=O)c5ccccc5C4=O)cc3)cc2)c1C | 1 | -5 | -27 | 0 | -18 | 0
CCOc1cc(CNCCCN2CCOCC2)cc(Br)c1OCC(=O)Nc1cccc(C(F)(F)F)c1 | 1 | 79* | 21 | -1 | . | 18
COc1cc(/C=C/C(=O)OCC(=O)Nc2cc(C)c(C)cc2[N+](=O)[O-])ccc1O | 11 | 6 | 41 | . | 7 | 93*
COc1cc(C(=O)NNC(=O)C2CC=CCC2C(=O)O)cc(OC)c1OC (configuration not stated) | 30*[fluorescence artefact?] | 1 | -27 | -6 | 1 | 5
O=C(CN1C(=O)S/C(=C/c2cccnc2)C1=O)N1CCOCC1 | 4 | -4 | -2 | -1 | -13 | 31
CC(C)CCNC(=S)NC1CCCC1 | -1 | -16 | -118 | -2 | . | -6
CN(C)c1ccc(CC(=O)c2nc3ccccc3s2)cc1 | 7 | 25 | -45 | 0 | -7 | 76*
SMILES | eIF4E-4G inh | 14-3-3 Bad PPI | Mcl1-Bid inh | Mcl-1 Bim block | Pf gamet viab | Mcl1 Noxa PPI
COc1ccc(C(=O)N2CCN(Cc3cc(OC)c(O)c(OC)c3)CC2)cc1OC | -3 | 27 | 58* | 0 | . | 24
COc1cc(NC(=O)c2cccs2)c(C(=O)OCC(=O)NCc2ccco2)cc1OC | -9 | 7 | 28 | -3 | . | 63*
Cc1ccc(C(=O)NC(N2CCCC2)C(Cl)(Cl)Cl)cc1 (configuration not stated) | 2 | 10 | 3 | -1 | 12 | 12
CCN=c1scc(C)n1/N=C/c1cc(Br)c(O)c(OC)c1 | 5 | -32 | -17 | 2 | -42 | 63*
O=C(c1cccs1)N1CCC(N2CCN(c3ccccc3)CC2)CC1 | 2 | 32 | -29 | -1 | . | 5
Cc1ccc(C2(CCNCc3ccc(N(C)C)cc3)CCOC(C(C)C)C2)cc1 (configuration not stated) | -7 | -4 | -35 | 0 | . | 56*
NC(=S)n1[nH]c(-c2ccc([N+](=O)[O-])cc2)c(N=Nc2ccccc2[N+](=O)[O-])c1=O | -19 | 65 | 90* | -174 | -1 | 84*
CCC(C)(C(=O)NC1CCCC1)N(Cc1cccs1)C(=O)c1ccc2c(c1)OCO2 (configuration not stated) | 2 | 5 | 1 | 1 | -3 | -6
CCN1CCCc2cc(CN(CCN3CCOCC3)C(=S)Nc3cccc(C)c3)ccc21 | 2 | 12 | -98 | -2 | -13 | 64*
CCc1ccccc1NS(=O)(=O)c1ccc2[nH]cc(C(=O)NC3CCCC3)c(=O)c2c1 | 4 | 26 | 66* | -2 | -29 | 72*
Cc1ccc(-c2nn(C)c(=O)c3ccccc23)cc1CN1CCCCC1 | 1 | -8 | -34 | . | 17 | 16
Cc1cc(NC(=O)CSc2ccccc2)no1 | 66* | 2 | -21 | -2 | . | -2
O=C(NNC(=O)C1CC=CCC1C(=O)O)c1ccc(Cl)cc1 (configuration not stated) | 4 | -7 | -18 | -3 | 11 | 7
O=C(Nc1ccc2nc(-c3ccco3)c(-c3ccco3)nc2c1)N1CCCCCC1 | 28 | 35 | 59* | 16 | . | 105*
CC(=O)Nc1ccc(NC(=O)CSc2nc3nc(-c4cccs4)cc(C(F)(F)F)c3c(=O)[nH]2)cc1 | -6 | 2 | -50 | . | 2 | 17
Cc1cccnc1NC(=O)c1ccc(S(=O)(=O)N2CC(C)OC(C)C2)cc1 (configuration not stated) | 0 | -12 | -12 | 0 | -12 | 5
CCc1ccc(Nc2nnc(SCC(=O)Nc3sccc3C(N)=O)s2)cc1 | -7 | -10 | -18 | -3 | . | 53*
Cc1cc(C)nc(NS(=O)(=O)c2ccc(NC(=O)CN3C(=O)S/C(=C\c4ccccc4)C3=O)cc2)n1 | 1 | -17 | -2 | -2 | 26 | 34
CN(C)/C=C/C(=O)c1ccc(-c2ccc(Cl)cc2Cl)o1 | -1 | -3 | -16 | -1 | -10 | 26
CCCCCc1nnc(NC(=O)Cc2ccc([N+](=O)[O-])cc2)s1 | 0 | -7 | -44 | 1 | 12 | 16
CC/C(=N\NC(=O)c1cccnc1)c1ccc2c(c1)OCCO2 | -3 | -4 | -21 | 3 | . | 6
COc1ccc2c(c1)c1nc3ccccc3nc1n2Cc1ccc(OC)c(OC)c1 | -21 | 16 | 6 | -3 | 11 | -11
CCCC(=O)Nc1c2c(nc3ccccc13)N(c1ccccc1)CC2 | 3 | -1 | -3 | -2 | . | -17
Cc1ccc(NCC(=O)N=Nc2c(O)[nH]c3ccc([N+](=O)[O-])cc23)cc1 | -3 | -7 | -24 | . | -33 | 33
